Bioassay records as filed in PubChem BioAssay.
GoLoco inh red: blocks human Gai1 binding to RGS12 GoLoco peptide, red readout. Gai1:RGS12 GoLoco peptide FP, rhodamine, 10 min. Potency, µM (titrated, usually from 61.6 µM), for the others: at the top dose activity, negative = inhibition, actives largely listed as inhibitors. 0.44% of 230,000 active. P63096. AID 880; active = well fitted inhibition curve with a large enough effect, not every such curve was filed as active; inactive = no such curve, though single readings can be large or run the other way; also: potency is read from the fitted curve at half-maximal effect; % is scaled to controls: 0 for no effect and ±100 for the full control effect; nearly all actives have a fitted effect of over 30% in size
Target sequence (P63096 whole entry, looked up): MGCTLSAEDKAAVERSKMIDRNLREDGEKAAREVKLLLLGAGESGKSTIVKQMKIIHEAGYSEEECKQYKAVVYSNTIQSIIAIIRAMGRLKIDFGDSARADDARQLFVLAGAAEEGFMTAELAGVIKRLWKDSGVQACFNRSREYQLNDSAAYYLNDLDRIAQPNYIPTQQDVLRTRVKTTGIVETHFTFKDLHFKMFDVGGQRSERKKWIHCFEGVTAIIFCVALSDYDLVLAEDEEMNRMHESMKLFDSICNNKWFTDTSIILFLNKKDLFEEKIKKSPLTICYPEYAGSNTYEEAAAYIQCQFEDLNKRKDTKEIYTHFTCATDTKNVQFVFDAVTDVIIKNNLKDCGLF
TexasRed fluor: Texas Red fluorescence interference in TRb-SRC2 counter-screen; 0.29% of 280,000 active; TRb/SRC2 Texas Red total fluorescence interference; AID 1479; Potency, µM (titrated, usually from 106 µM), for the others: top-dose fluorescence change, negative = quenching; active = well fitted curve in either direction with a large enough effect; inconclusive = small, poorly fitted or top-dose-only effect; also: potency is read from the fitted curve at half-maximal effect; % is scaled to controls: 0 for no effect and ±100 for the full control effect
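Human TRβ ligand-binding domain (0.6 uM) and Texas Red SRC2 peptide (20 nM) in Tris buffer with 1 uM T3 and 5% DMSO were incubated with pinned compound for 5 hr at ambient temperature. Total fluorescence was computed as S + 2P (555/632 nm).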
TRb SRC2 PPI: TRbeta-SRC2 interaction inhibition | TRbeta-SRC2 peptide binding, fluorescence polarization; receptor liganded with 1 µM T3 | 0.065% of 280,000 active | Potency, µM (top dose mostly 106 µM), without a hit: top-dose activity change, negative = inhibition, actives largely listed as inhibitors | P10828; active = well fitted inhibition curve with a large enough effect; inconclusive = small, poorly fitted or top-dose-only effect, or effect the other way;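 also: potency is read from the fitted curve at half-maximal effect; plate controls were bound peptide for no effect and peptide without receptor for full effect; nearly all actives have a fitted effect of over 50% in size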
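Binding of a 20-amino-acid Texas Red SRC2 peptide (20 nM) to TRb ligand-binding domain (0.6 uM) with agonist T3 at 1 uM was followed by fluorescence polarization after a 5 hr room-temperature incubation.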
Menin MLL FP TR: displaces Texas Red mutant MLL peptide from human menin; Menin + Texas Red MLL mutant peptide, fluorescence polarization; Potency, µM (top dose mostly 61.6 µM), for the others: at the top dose FP activity change, negative = inhibition, usual class: inhibitors; 0.23% of 270,000 active; AID 1768; active = well fitted inhibition curve with a large enough effect in the polarisation, with a control signal flat, not every such curve was filed as active; inconclusive = small, poorly fitted or top-dose-only effect, or effect the other way, or a change in a side signal; inactive = no such curve, though single readings can be large or run the other way; the % refers to the polarisation; also: potency is read from the fitted curve at half-maximal effect; % of control where 0% means no effect
MLL CXXC-DNA inh: blocks binding of human MLL CXXC domain to DNA | MLL-CXXC / FITC-HOXA9 DNA fluorescence polarization | AID 2662 | Potency, µM (top dose mostly 115 µM), for inactives: at the highest dose activity change, negative = inhibition, most hits filed as inhibitors | 0.037% of 290,000 active | Q03164; active = well fitted inhibition curve with a large enough effect in the polarisation, with a control signal flat, not every such curve was filed as active; inconclusive = small, poorly fitted or top-dose-only effect, or effect the other way, or a change in a side signal; inactive = no such curve, though single readings can be large or run the other way; the % refers to the polarisation; also: potency is read from the fitted curve at half-maximal effect
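Fluorescence polarization: 7 uM MLL-CXXC (stock) preincubated 5 min with compounds, then 50 nM fluorescein-HOX-A9 DNA (stock) added; 30 min ambient. Buffer 50 mM Tris-HCl pH 7.5, 50 mM NaCl, 1 mM DTT, 0.05% BSA.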
Menin-MLL FL inh: menin-MLL binding inhibition, fluorescein peptide | Fluorescence polarization, fluorescein-MLL peptide displacement from menin | FP activity change, % at 61.4 µM | 290,000 tested, under 10 active | AID 1766; active = well fitted curve in the direction sought with a large enough effect in the polarisation, not every such curve was filed as active; inconclusive = small, poorly fitted or top-dose-only effect, or effect the other way, or a change in a side signal; inactive = no such curve, though single readings can be large or run the other way; the % refers to the polarisation; also: % of control where 0% means no effect
* marks the source's active call; other numbers are inactive results; ? = inconclusive; . = no result shown; ! = a repeat was not active; [ ] = another dose, or the depositor's remark. Only some compounds are listed: those with a hit (about 0.5% of all), similar ones and a draw of the others.

SMILES	GoLoco inh red	TexasRed fluor	TRb SRC2 PPI	Menin MLL FP TR	MLL CXXC-DNA inh	Menin-MLL FL inh
CC1(C)[C@@H]2CC[C@]1(CC(=O)O)[C@H](Cl)C2	7.4%[14.2 µM]	.	.	.	.	.
O=C1SC(Nc2ccc(Cl)cc2)C(=O)N1Cc1ccccc1 (centres undefined)	.	0.0032µM*[quencher]	-15.0%	.	.	.
O=S(=O)(Nc1cccc(-c2ccc(N3CCCCCC3)nn2)c1)c1ccc(C(F)(F)F)cc1	.	.	.	32.5%	27.1%	1.4
CCCNC(=O)Cn1sc2nc(C)cc(C)c2c1=O	7.94µM*	-0.4%	-2.0%	.	21.7%	21.1
CC1CCC(C(C)C)C(OCC(O)C[N+]2(C)CCCCC2)C1 (centres undefined)	5.8%	0.8%	0.8%	-2.6%	-3.1%	-0.4
Cn1nc(C(=O)N2CCN(c3ccc([N+](=O)[O-])cc3)CC2)c2c1-c1ccccc1S(=O)(=O)C2	.	.	.	25.1µM*	14.5%	0.1
COc1cccc([C@@H]2Oc3ccc(OC)cc3C[C@H]2OC(=O)N[C@H]2CCCc3ccccc32)c1	0.0%	-0.8%	-6.2%	-11.5%	.	-3.2
O=C(Nc1ccc(Oc2ccccc2)cc1)C1CCN(S(=O)(=O)c2ccccc2)CC1	.	-0.9%	-9.0%	.	.	.
Cn1c(NCCc2ccccc2)cc(=O)n(C)c1=O	.	-3.9%	4.0%	2.0%	-19.5%	0.8
COC(=O)c1cccc(C(=O)OC)c1	.	-5.4%[201 µM]	-5.6%[201 µM]	.	.	.
COc1ccc(NC(=O)c2nn(C)c3c2CS(=O)(=O)c2ccccc2-3)cc1	.	.	.	-8.9%	2.8%	-1.5
O=C1c2ccc(O)c(O)c2C(=O)c2c(O)ccc(O)c21	-25.3%	44.7µM*[fluorescent]	25.1µM*	.	.	.
Cc1ccccc1/C=C/c1cc[n+](C)cc1	22.4µM*	-0.1%	-6.9%	-5.9%	-1.5%	-0.5
Cc1ccc2c(Cl)cc(Cl)c(OCC(=O)OCC(=O)Nc3ccc(C#N)cc3)c2n1	20µM*	-2.7%	-6.9%	-10.9%	?	0.0
Cc1cccc(N2CCN(S(=O)(=O)c3ccc4c(c3)CC(=O)N4C)CC2)c1C	.	22.4µM*[quencher]	-7.0%	7.7%	18.5%	2.8
CCOC(=O)c1c(NC(=O)Cc2coc3cc(C)cc(C)c23)sc2c1CCC2	.	0.0251µM*[quencher]	?	.	.	.
Cc1cccc(N2CCN(C(=O)c3cc4ccc5cccnc5c4[nH]3)CC2C)c1 (centres undefined)	.	?	1.2%	.	.	.
C[N+](C)(C)CC/C=C1/c2ccccc2CSc2ccccc21	2.24µM*	0.2%	10.0%	0.0%	-0.5%	2.2
Cc1ccc2c(c1)c(CC(NC(=O)c1ccccc1Oc1ccccc1)C(=O)O)cn2C(=O)OCc1ccccc1 (centres undefined)	.	-0.1%	0.6%	55.6%	.	0.1
Cc1ccc(NC(=O)CN2C(=O)N/C(=C/c3ccco3)C2=O)cc1	17.2%	50.1µM*[quencher]	10.6%	.	-2.8%	48.1
Cc1cc2ccccc2n1CCNC(=O)c1ccc(Br)o1	22.4µM*	13.3%	-1.8%	?	-3.8%	?
CCc1ccc2occ(CC(=O)Nc3c(C(=O)Nc4ccc(C)cc4)oc4ccccc34)c2c1	.	1122µM*[quencher]	-24.4%[53 µM]	.	.	.
O=S(=O)(Nc1cccc2cccnc12)c1ccc(Br)s1	.	-0.1%	-4.6%	?	.	1.7
COc1cc2nc3c(c([Si](C)(C)C(C)(C)C)c2cc1OC)Cn1c-3cccc1=O	-18.8%	-17.8%	-4.4%	5.7%	.	?
CCn1c(C)[n+](CCCS(=O)(=O)[O-])c2cc(Cl)c(Cl)cc21	3.98µM*	-0.5%	-4.7%	15.7%	0.1%	4.6
Cn1nc(C(=O)Nc2ccc(F)c(Cl)c2)c2c1-c1ccccc1S(=O)(=O)C2	.	0.0063µM*[quencher]	-24.5%	.	.	.
O=S(=O)(Nc1cccc2cccnc12)c1ccc(Br)cc1	.	-0.7%	-3.0%	?	.	-0.5
COc1ccc(-c2cn3c(n2)sc2cc(C(=O)NCC(C)c4ccccc4)ccc23)cc1 (centres undefined)	.	-0.9%	-2.2%	.	.	.
CCN(CC)S(=O)(=O)c1cccc(N=NC2=C(O)CCCC2=O)c1	2.8%	?	39.8µM*	1.8%	11.6%	5.7
Nc1ccc(N=Nc2ccccc2)c(N)c1	6.0%	-3.9%	8.5%	.	.	.
